In ChEMBL document CHEMBL3988442, “University of Dundee, Small-Polar-MMV Screening Library” (2021):
For some assays here: Measured potencies and affinities stand elsewhere.

How the values were obtained:
Design in all cases: scale not given: direction of the effect not stated beside the values
[1] = molecular target: Protein translocase subunit SecA (Escherichia coli (strain K12)) (UniProt P10408); assay: Assay to Identify E. coli SecA ATPase Inhibitors; format: functional; details: 30 µM
[2] = molecular target: T1, Ubiquitin-activating enzyme e1, putative (Leishmania donovani (strain BPK282A1)) (UniProt E9BSI1); assay: Leishmania donovani Ubiquitin Activating Enzyme (LdE1); format: functional; details: 30 µM
T1 sequence (whole entry): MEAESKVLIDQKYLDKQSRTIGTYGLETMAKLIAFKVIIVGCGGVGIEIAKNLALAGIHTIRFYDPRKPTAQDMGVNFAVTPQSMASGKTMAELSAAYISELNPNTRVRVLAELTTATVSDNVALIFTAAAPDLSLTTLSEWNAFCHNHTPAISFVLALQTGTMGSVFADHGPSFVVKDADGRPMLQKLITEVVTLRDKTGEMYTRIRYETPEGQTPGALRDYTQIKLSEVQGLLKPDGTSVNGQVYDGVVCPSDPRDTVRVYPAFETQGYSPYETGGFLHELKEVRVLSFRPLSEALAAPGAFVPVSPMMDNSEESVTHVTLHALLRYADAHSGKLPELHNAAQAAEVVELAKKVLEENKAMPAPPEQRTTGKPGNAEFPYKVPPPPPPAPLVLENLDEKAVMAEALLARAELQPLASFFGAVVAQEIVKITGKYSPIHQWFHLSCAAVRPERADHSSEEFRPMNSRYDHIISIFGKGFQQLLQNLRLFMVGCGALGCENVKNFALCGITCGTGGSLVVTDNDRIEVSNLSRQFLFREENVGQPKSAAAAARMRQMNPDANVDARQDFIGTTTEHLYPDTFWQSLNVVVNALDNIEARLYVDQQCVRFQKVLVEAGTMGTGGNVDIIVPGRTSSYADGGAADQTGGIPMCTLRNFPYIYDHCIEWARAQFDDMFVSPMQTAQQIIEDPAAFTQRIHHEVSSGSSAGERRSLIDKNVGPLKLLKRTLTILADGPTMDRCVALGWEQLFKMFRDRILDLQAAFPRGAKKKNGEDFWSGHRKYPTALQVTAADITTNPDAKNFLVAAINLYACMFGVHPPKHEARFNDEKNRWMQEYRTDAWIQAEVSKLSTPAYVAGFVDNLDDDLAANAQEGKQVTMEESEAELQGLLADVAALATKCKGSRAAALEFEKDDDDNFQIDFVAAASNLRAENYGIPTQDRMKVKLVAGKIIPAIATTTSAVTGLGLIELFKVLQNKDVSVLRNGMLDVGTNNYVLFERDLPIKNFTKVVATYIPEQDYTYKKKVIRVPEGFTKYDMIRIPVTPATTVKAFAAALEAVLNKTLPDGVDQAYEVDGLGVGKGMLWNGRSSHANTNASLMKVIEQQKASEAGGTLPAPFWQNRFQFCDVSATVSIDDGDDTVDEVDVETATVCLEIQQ

[3] = molecular target: Sialic acid-binding Ig-like lectin 9 (Homo sapiens) (UniProt Q9Y336); assay: Hs-Siglec9 ALPHAscreen SOP 20170721; details: 10 µM
Trypanosoma cruzi = assay: Trypanosoma cruzi phosphomannomutase and mannose-1-phosphate guanylyltransferase assay; format: functional; details: 10 µM
[4] = molecular target: T2, Arginase-2, mitochondrial (Homo sapiens) (UniProt P78540); assay: in vitro enzyme assay to detect the production of urea directly proportional to the activity of Arginase II; format: functional; details: 33.3 µM; further: in the data most compounds retested in dose-response had high values
T2 sequence (whole entry): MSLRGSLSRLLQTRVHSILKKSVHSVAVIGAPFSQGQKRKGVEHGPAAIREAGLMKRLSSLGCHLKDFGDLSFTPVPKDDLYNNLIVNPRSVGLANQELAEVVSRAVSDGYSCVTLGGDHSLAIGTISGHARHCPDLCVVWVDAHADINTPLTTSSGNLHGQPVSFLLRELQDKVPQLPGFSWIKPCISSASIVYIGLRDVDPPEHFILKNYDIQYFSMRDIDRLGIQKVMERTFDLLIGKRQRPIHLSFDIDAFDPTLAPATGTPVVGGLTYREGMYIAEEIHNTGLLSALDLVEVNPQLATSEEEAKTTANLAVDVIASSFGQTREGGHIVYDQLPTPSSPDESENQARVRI

[5] = molecular target: T3, Proteasome subunit beta (Trypanosoma cruzi) (UniProt O96673); assay: Trypanosoma cruzi proteasome chymotrypsin-like activity (TcProtChymo) assay.; further: in the data most compounds retested in dose-response had high values; format: functional; details: 9.37 µM
T3 sequence (whole entry): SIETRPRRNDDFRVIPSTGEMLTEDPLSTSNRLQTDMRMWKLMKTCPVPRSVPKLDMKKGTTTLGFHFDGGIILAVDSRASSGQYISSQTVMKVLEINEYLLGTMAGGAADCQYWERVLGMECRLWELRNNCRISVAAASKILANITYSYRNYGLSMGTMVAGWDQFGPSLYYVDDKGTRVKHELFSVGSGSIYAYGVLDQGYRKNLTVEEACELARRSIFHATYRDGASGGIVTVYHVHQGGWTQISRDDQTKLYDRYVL

Homo sapiens = organism: Homo sapiens; assay: To identify inhibition of the IFN signalling (Jak-Stat) pathway via expression of an eGFP reporter gene under the control of an IFN-stimulated response element (ISRE) containing MxA promoter.; format: functional; details: 30 µM
[6] = molecular target: T4, Tyrosyl-tRNA synthetase, putative (Trypanosoma cruzi (strain CL Brener)) (UniProt Q4DSP6); assay: Trypanosoma cruzi tyrosyl tRNA synthetase (TcYRS) _High Tyrosine SOP; format: functional; details: 30 µM; further: in the data most compounds retested in dose-response had high values
T4 sequence (whole entry): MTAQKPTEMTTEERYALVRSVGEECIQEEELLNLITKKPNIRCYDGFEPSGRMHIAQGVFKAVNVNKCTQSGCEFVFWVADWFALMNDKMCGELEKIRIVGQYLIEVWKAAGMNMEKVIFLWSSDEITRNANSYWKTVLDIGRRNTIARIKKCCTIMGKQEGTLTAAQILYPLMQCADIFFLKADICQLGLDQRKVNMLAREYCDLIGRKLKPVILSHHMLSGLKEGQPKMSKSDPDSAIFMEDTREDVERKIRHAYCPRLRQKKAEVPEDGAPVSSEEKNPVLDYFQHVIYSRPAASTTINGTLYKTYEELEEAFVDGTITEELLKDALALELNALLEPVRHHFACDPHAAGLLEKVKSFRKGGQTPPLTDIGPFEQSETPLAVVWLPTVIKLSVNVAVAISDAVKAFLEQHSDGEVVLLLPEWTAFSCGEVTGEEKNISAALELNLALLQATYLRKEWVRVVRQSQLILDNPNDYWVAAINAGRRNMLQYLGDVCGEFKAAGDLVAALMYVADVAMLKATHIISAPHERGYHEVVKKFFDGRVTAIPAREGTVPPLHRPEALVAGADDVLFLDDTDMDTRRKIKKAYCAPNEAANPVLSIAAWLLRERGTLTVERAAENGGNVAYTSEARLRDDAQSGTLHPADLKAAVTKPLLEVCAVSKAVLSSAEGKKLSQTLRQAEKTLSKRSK

[7] = molecular target: T4, Tyrosyl-tRNA synthetase, putative (Trypanosoma cruzi (strain CL Brener)); assay: Trypanosoma cruzi tyrosyl tRNA synthetase (TcYRS) SOP; format: functional; details: 30 µM
[8] = molecular target: Chromo domain-containing protein 1 (Saccharomyces cerevisiae (strain ATCC 204508 / S288c) (Baker's yeast)) (UniProt P32657); assay: ScCHD-1 Enzyme Inhibition Assay; format: functional; details: 30 µM; further: in the data most compounds retested in dose-response had high values
Chromo domain-containing protein 1 (Saccharomyces cerevisiae (strain ATCC 204508 / S288c) (Baker's yeast)), sequence (P32657 whole entry, the tested form may be a part): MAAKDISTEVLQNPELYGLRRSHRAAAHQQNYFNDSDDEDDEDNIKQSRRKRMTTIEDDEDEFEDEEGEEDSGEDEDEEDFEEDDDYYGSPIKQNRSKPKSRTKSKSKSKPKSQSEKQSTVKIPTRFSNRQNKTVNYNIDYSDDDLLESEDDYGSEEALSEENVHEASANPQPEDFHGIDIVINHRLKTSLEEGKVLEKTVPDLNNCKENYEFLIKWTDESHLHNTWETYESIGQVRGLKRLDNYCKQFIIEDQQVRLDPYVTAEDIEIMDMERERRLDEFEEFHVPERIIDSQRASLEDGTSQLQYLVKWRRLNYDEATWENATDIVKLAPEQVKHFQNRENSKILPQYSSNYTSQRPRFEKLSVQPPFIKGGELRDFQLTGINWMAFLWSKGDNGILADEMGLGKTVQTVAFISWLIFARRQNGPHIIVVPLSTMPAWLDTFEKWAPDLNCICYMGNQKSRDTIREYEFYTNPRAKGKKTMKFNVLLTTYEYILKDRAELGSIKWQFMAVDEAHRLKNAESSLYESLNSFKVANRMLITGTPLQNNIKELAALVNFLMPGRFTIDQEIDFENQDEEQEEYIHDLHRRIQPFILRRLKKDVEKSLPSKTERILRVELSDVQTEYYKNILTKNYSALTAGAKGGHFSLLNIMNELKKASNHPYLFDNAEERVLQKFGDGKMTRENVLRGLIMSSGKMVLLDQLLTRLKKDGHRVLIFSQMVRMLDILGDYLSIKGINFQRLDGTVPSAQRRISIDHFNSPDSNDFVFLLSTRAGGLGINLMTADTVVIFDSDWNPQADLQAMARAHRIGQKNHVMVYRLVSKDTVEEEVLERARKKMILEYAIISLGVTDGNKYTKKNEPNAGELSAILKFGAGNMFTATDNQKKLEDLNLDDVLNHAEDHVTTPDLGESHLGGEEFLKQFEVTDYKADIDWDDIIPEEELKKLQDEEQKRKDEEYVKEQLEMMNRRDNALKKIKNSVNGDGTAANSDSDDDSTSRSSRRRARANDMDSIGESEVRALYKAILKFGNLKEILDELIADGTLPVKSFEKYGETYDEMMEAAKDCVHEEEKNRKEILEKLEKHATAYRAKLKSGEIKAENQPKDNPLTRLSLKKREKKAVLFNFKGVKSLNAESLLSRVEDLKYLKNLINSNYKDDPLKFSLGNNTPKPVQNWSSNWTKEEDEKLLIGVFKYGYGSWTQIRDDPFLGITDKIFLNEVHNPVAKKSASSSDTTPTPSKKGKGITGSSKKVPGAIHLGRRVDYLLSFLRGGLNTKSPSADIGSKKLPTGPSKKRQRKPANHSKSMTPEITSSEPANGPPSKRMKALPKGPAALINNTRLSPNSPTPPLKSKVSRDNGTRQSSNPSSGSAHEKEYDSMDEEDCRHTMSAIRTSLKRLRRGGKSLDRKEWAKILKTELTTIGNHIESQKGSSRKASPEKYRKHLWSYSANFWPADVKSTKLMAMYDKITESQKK

Protein translocase subunit SecA (Escherichia coli (strain K12)), sequence (P10408 whole entry): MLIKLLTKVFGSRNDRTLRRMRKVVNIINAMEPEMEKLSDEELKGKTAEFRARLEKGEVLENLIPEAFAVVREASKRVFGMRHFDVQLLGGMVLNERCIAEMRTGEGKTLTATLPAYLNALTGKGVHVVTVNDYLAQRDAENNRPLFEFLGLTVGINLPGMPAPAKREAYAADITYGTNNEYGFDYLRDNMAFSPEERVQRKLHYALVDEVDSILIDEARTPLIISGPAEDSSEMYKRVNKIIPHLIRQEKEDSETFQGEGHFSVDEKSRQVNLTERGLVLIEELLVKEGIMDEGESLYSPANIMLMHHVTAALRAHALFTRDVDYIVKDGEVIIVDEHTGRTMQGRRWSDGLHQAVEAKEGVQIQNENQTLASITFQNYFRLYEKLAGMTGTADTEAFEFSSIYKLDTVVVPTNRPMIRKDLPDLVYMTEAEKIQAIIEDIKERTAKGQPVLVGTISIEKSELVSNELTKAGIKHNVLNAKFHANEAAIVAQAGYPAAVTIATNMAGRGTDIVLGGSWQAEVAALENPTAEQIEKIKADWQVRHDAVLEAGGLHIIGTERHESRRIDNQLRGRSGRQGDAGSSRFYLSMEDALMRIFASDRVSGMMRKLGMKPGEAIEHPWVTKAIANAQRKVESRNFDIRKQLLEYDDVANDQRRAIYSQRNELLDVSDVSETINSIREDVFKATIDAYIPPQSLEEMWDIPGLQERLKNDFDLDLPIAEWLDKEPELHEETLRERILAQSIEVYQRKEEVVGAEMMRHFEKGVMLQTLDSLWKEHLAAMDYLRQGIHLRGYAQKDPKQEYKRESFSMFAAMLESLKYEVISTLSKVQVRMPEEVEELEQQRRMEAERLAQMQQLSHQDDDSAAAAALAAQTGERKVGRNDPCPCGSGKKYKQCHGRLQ
Sialic acid-binding Ig-like lectin 9 (Homo sapiens), sequence (Q9Y336 whole entry): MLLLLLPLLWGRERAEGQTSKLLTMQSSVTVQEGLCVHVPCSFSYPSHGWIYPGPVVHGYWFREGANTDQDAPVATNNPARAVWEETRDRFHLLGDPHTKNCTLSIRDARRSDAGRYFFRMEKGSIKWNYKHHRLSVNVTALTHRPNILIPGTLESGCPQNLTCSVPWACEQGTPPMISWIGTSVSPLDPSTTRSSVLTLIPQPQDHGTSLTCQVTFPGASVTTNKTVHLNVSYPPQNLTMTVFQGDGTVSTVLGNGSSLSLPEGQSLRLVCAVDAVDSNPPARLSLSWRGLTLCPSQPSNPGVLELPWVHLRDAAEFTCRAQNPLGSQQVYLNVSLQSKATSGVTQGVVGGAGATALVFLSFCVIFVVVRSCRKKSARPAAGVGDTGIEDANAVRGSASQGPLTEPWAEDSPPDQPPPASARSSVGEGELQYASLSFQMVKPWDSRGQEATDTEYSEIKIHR

SMILES	Percent Effect [1] [%]	Percent Effect [2] [%]	Percent Effect [3] [%]	Percent Effect (Trypanosoma cruzi) [%]	Percent Effect [4] [%]	Percent Effect [5] [%]	Percent Effect (Homo sapiens) [%]	Percent Effect [6] [%]	Percent Effect [7] [%]	Percent Effect [8] [%]
CN(C)C[C@@H]1C[C@@H]2CN(C(=O)c3ccoc3)CC[C@@H]2N1CC1CC1	-7.24	11.7	1.31	-6.19	0.913	0.429	11.2	-4.83	-2.5	-4.24
Cc1cc(C)n(C2CCCN(C(=O)c3c(C)c(C)n[nH]c3=O)C2)n1 (stereo not given)	-1.62	8	4.21	-4.62	0.887	4.16	17.4	1.58	2.56	-4.78
O=C(CN1CCCS1(=O)=O)NCCOc1ccc2c(c1)CCC2	-6.62	2.56	4.23	3.66	5.74	-10.2	6.45	1.44	6.02	-2.78
CCS(=O)(=O)N1CCC2(CC1)CN(Cc1ccccn1)C(=O)CO2	2.67	1.3	1.21	-0.487	1.62	3.44	-2.87	-1.58	0	2.48
Cc1ccc(SCC2CNc3nc4ccccc4c(=O)n32)c(C)c1 (stereo not given)	0.606	22.1	23.4	0.375	5.94	12.4	29.8	6.76	-2.5	-2.7
CC(C)c1nnc2n1CCN(C(=O)c1ccc3cc[nH]c3c1)C2	-6.11	10.7	4.04	-1.61	2.66	1.27	6.35	5.79	12.8	-9.74
COc1ccc(F)cc1C(C)NC(=O)Cn1ccc(=O)n(C)c1=O (stereo not given)	2.28	13	2.06	2.05	5.94	9.82	-0.632	9.8	21.2	-4.5
O=C1N(CC2CC2)CCC12CCN(c1ncccn1)CC2	2.77	16.9	-4.8	-3	2.74	16.7	12.4	6.76	10	-10.6
CCc1nnc(CN2CCCC(c3cc(C(F)(F)F)[nH]n3)C2)o1 (stereo not given)	-0.463	0	-0.304	-4.22	3.1	15.3	-7.26	1.58	-2.56	-3.78
Cc1ccc(CN2CCCn3c(nc(CN4CCCC4)cc3=O)C2)s1	-4.72	3.9	-1.12	-2.82	-2.02	2.38	-18.4	0.526	7.69	3.51
Cc1ccc(C(=O)N2CCC3(CC2)CC(N2CCOCC2)C3)cc1	-2.43	9.09	-5.57	1.31	0.457	-3.18	-1.46	3.87	2.5	0.386
O=C(c1ccccn1)N1Cc2nccn2CC(CN2CCOCC2)C1 (stereo not given)	-4.41	9.09	-2.41	-2.63	5.67	8.56	4.82	12.1	15.4	1.74
O=C(Cc1n[nH]c2ccccc12)N1CCC(Nc2cccnn2)CC1	-6.35	10.4	4.16	3.36	-7.58	13.2	-4.05	5.88	11.8	-9.11
NC[C@H]1CC[C@H](C(NC(=O)c2ccccn2)c2ccccn2)CC1 (stereo not given in full)	0.0974	14.7	1.2	-1.58	0.443	15.6	8.78	4.23	22.5	-24.4
Cc1cc(OCC(=O)N2CCCC(c3ccn[nH]3)C2)no1 (stereo not given)	-3.04	5.33	5.5	-5.62	3.55	6.36	3.56	3.68	7.69	-8.42
O=C1C[C@H]2[C@@H](CCN2C(=O)Cc2cccs2)N1Cc1cccnc1	-6.6	9.09	-0.0705	-1.31	-4.11	13.7	8.33	6.76	7.5	-3.4
Cc1cc2c(=O)n3c(nc2s1)CCN(Cc1cnc(C(C)C)nc1)CC3	-1.05	4	-0.31	-7.69	3.98	5.91	28.4	0	5	-25.8
CCCN1CCCn2nc(CNS(=O)(=O)c3ccc(C)cc3)cc2C1	-8.28	2.7	2.48	-5.72	-3.85	10.3	5.89	3.72	9.76	-1.82
COc1cccc(COCC(=O)N2CCCC(n3ccnc3C)C2)c1 (stereo not given)	-2.06	-5.13	-2.52	4.6	4.92	-4.35	19.1	-3.35	1.21	2.95
Cc1ncoc1C(=O)N1CCn2c(COCC3CC3)cnc2C1C (stereo not given)	-6.41	9.09	-3.19	0.487	-0.81	10.2	-4.92	7.89	12.8	-2.4
COCCN1CCN(Cc2cccc(OCC(N)=O)c2)CC1C (stereo not given)	-6.03	0	-0.422	-3.81	-0.887	-0.255	7.49	2.63	0	-4.22
Cn1ncc(NCc2cc(F)cc(F)c2)c(Cl)c1=O	-3.8	13.3	-5.81	-3.01	-10.6	7.55	37.7	4.74	10.3	-11.4
CC(=O)N1CCCC1c1csc(Nc2cnccn2)n1 (stereo not given)	0.761	9.33	-8.01	-5.33	2.21	11.8	20	3.17	10	-25.7
O=C(c1ccnnc1)N1CCC2(CC1)CC(N1CCOCC1)C2	0.141	14.3	-2.15	-2.25	5.48	13.8	22.2	4.83	2.5	-8.83
CC(NC(=O)CN(C)S(C)(=O)=O)c1nnc2n1CCCCC2 (stereo not given)	1.95	13	1.1	-4.48	-15	17.2	26.4	-0.98	4.71	-8.79
Cc1ccc(-c2nc(CN3CCn4c(nnc4C4CC4)C3)co2)cc1	-5.43	-5.33	-0.413	-1.41	0	9.92	-8.93	6.84	12.8	-6.77
